PubChem BioAssay (Tox21)
Results filed as inconclusive are left out. Entries that show only a call come without a potency. The source made the active and inactive calls. Calls follow the shape of the dose curve; as a rule, active = well fitted activation curve with a large enough effect in the repeat runs; inconclusive = weak or mixed curves; inactive = no such curve, though single readings can be large or run the other way.

Target: Aryl hydrocarbon receptor (Homo sapiens) (UniProt P35869)
Test: qHTS assay to identify small molecule that activate the aryl hydrocarbon receptor (AhR) signaling pathway (AID 743085); also: nearly all actives have a fitted effect of over 15% in size;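 as to activation: HG2L7.5c1 human HepG2 liver cells with stably integrated DRE-driven firefly reporter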
Settings: HepG2 AhR-luc (HG2L7.5c1), luciferase, 24 h; series mostly up to 70.3 µM
From the text: U.S. Tox21 Program National Center for Advancing Translational Sciences [NCATS] NIH Chemical Genomics Center [NCGC] U.S. Environmental Protection Agency [EPA] National Institutes of Environmental Health Sciences [NIEHS] National Toxicology Program [NTP] U.S. Food and Drug Administration [FDA] Tox21 Assay overview: The Aryl hydrocarbon Receptor (AhR), a member of the family of basic helix-loop-helix transcription factors, is crucial to adaptive responses to environmental changes. AhR mediates cellular responses to environmental pollutants such as aromatic hydrocarbons through induction of phase I and II enzymes but also interacts with other nuclear receptor signaling pathways. A cell based HepG2-AhR-luc assay (HG2L7.5c1 cell line, developed by Dr. Michael S. Denison, University of California at Davis, was used to assess the activation of AhR. HepG2 (human hepatocellular carcinoma) cells were stably transfected with an Ah receptor-responsive firefly luciferase reporter gene plasmid containing 20 dioxin responsive elements and luciferase reporter gene. Increased luciferase activity can be used to identify the compounds that induce AhR activation.
Tox21 Assay Protocol Summary: 4000 cells in 5 uL/well were dispensed into white wall/solid bottom 1536-well plates using a Multidrop Combi (Thermo Fisher Scientific Inc., Waltham, MA) dispenser. After the assay plates were incubated at 37C for 5 h, 23 nL of compound or DMSO vehicle was transferred to the assay plates by a pintool station (Kalypsys, San Diego, CA). The plates were incubated at 37C for 24 hr. After 1 ul/well of CellTiter-Fluor reagent (Promega, Madison, WI) was added into the assay plates using a Flying Reagent Dispenser (FRD) (Aurora Discovery, CA), the assay plates were incubated at 37C for 30 min. The fluorescence intensity in the plates was measured using a ViewLux plate reader (PerkinElmer, Shelton, CT), followed by the addition of 4 uL of ONE-Glo Luciferase Assay reagent (Promega) using an FRD (Aurora Discovery). After the assay plates were incubated at room temperature for 30 min, luminescence intensity was measured using a ViewLux plate reader (Perkin Elmer).
Potency is read from the fitted curve at half-maximal effect.

Sequence of Aryl hydrocarbon receptor (Homo sapiens) (P35869 whole entry, looked up): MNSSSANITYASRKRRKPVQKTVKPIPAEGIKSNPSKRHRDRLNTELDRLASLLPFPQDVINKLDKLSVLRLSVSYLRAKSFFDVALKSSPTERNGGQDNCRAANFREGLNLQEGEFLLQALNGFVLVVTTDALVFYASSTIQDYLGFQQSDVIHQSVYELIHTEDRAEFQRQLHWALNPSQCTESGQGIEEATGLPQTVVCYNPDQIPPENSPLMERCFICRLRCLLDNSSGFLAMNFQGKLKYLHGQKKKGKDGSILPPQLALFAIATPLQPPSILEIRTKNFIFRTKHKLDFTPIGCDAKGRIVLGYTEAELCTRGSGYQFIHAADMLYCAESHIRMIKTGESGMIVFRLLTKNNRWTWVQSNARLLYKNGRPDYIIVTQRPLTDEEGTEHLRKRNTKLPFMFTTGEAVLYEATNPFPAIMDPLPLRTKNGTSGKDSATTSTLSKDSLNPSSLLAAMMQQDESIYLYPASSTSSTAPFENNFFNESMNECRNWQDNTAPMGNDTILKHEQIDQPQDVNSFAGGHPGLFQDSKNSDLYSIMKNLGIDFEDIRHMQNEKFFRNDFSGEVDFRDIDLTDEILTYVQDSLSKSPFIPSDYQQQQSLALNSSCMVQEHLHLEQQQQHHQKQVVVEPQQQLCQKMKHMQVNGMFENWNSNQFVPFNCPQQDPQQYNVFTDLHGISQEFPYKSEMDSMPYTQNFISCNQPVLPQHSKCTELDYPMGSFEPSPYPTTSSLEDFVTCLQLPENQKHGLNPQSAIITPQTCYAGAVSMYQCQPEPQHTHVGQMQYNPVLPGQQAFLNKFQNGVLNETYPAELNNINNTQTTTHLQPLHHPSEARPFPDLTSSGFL

| Compound | Potency |
| --- | --- |
| FC(F)(F)C(Cl)(Cl)Cl | inactive |
| CCOC(=O)C1CC(=O)C(=C(O)C2CC2)C(=O)C1 (stereo not given) | inactive |
| O=C(CC(=O)C(F)(F)F)c1ccccc1 | inactive |
| Cc1ccc(C(C)C)cc1O | inactive |
| Cc1cccc(C)c1NC(=O)CN1CCCCCC1 | inactive |
| Cc1ncc(CO)c(CN)c1O | inactive |
| C=C(C)C(=O)OCCOP(=O)(O)O | inactive |
| O=CCCc1ccccc1 | inactive |
| CC(C)S | inactive |
| COC(=O)N[C@H](C(=O)N[C@@H](Cc1ccccc1)[C@@H](O)CN(Cc1ccc(-c2ccccn2)cc1)NC(=O)[C@@H](NC(=O)OC)C(C)(C)C)C(C)(C)C | inactive |
| CCC(=O)O[C@]1(C(=O)SCF)[C@H](C)C[C@H]2[C@@H]3C[C@H](F)C4=CC(=O)C=C[C@]4(C)[C@@]3(F)[C@@H](O)C[C@@]21C | inactive |
| CC(C)=CCCC(C)CCOC=O (stereo not given) | inactive |
| O=C(O)C(=O)Cc1c[nH]c2ccccc12 | 6.11 µM (active) |
| CCc1nnc(NS(=O)(=O)c2ccc(N)cc2)s1 | inactive |
| OCCN(CCO)CCN(CCO)CCO | inactive |
| COc1cc(C)ccc1C(C)C | inactive |
| CC(C)C(=O)OCC(C)(C)C(O)C(C)C (stereo not given) | inactive |
| CCCCN1C[C@H](O)[C@@H](O)[C@H](O)[C@H]1CO | inactive |
| OCCN1CCN(CCO)CC1 | inactive |
| CCCCNc1cc(C(=O)O)cc(S(N)(=O)=O)c1Oc1ccccc1 | inactive |

| Compound | Potency |
| --- | --- |
| OCCN(CCO)c1ccccc1 | inactive |
| CC(C)CCCCCCc1ccc(OCCOCCO)cc1 | inactive |
| OCc1c2ccccc2cc2ccccc12 | inactive |
| CN(C)CCOc1ccccc1Cc1ccccc1 | inactive |
| COc1cc(Cl)ccc1Cl | inactive |
| CCc1cc(Cl)c(OC)c(C(=O)NC[C@@H]2CCCN2CC)c1O | inactive |
| COC(=O)c1ccc(OC)cc1 | inactive |
| CCCCCCC | inactive |
| CCCCc1ccc2nc(NC(=O)OC)[nH]c2c1 | 1.01 µM (active) |
| CCCCCCCCCC#N | inactive |
| C=CC1CO1 (stereo not given) | inactive |
| CCOC(=O)c1ccccc1O | inactive |
| CCCCCCCCOC(=O)CCCCCCCCC(=O)OCCCCCCCC | inactive |
| C=Cc1ccccc1 | inactive |
| COc1cc2c(cc1N)oc1ccccc12 | 31.3 µM (active) |
| CC(=O)N(CC(O)CN(C(C)=O)c1c(I)c(C(=O)NCC(O)CO)c(I)c(C(=O)NCC(O)CO)c1I)c1c(I)c(C(=O)NCC(O)CO)c(I)c(C(=O)NCC(O)CO)c1I (stereo not given) | inactive |
| CC(C)C(=O)OC/C=C/c1ccccc1 | inactive |
| Cc1ccsc1C(=CCCN1CCC[C@@H](C(=O)O)C1)c1sccc1C | inactive |
| C=CCCCCCCCCO | inactive |
| CCCNC(C)C(=O)Nc1c(C)csc1C(=O)OC (stereo not given) | inactive |
